NALP1 yeast inh – blocks the NALP1 inflammasome reconstituted in yeast; S. cerevisiae NALP1/ASC/caspase-1 growth, X-gal OD620, 72 h; AID 2071; inhibition, % at 10 µM; 280,000 tested, 0.61% active; in the data active = inhibition mostly above about 24%, no sharp cut-off; inactive = mostly below about 32%
CTSL1 counter – counter-screen for PFM18AAP inhibitors: inhibitors of F. hepatica cathepsin L1; recombinant F. hepatica cathepsin L1, Z-Leu-Arg-MCA fluorescence; AID 1906; 300,000 tested, 0.49% active; inhibition, % at 5.96 µM;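 active = inhibition above the mean of all tested compounds plus 3 SD, set per screening campaign, cut at about 17% in these data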;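 note: 0% = plate median of test compound wells and 100% = 1 µM Z-Phe-Ala-diazomethylketone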
A3G deaminase – inhibitors of human APOBEC3G DNA deaminase; Q9HC16; recombinant A3G, ssDNA deamination FAM/TAMRA fluorescence; inhibition, % at 20 µM; 330,000 tested, 0.28% active; AID 493012;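 active = inhibition of at least 40% at 20 µM, with no more than 30% in the related APOBEC3A deaminase screen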;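 note: plate controls were DMSO wells with A3G for no effect and wells lacking A3G enzyme for full effect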
Target sequence (Q9HC16 whole entry, looked up): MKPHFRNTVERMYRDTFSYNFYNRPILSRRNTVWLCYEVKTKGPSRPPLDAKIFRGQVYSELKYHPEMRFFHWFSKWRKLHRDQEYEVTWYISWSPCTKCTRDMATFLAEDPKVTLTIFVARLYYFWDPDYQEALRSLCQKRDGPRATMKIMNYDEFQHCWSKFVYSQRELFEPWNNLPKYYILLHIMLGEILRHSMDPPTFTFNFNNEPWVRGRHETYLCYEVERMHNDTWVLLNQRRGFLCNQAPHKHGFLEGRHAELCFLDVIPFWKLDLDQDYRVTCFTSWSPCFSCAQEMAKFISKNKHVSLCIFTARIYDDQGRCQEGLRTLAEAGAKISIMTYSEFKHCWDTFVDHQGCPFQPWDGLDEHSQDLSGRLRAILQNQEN
APOBEC3A inh – inhibitors of human APOBEC3A DNA deaminase; P31941; recombinant A3A, FAM/TAMRA ssDNA deamination fluorescence; inhibition, % at 20 µM; 330,000 tested, 0.41% active;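 active = at least 40% inhibition at 20 µM here, with at most 30% in a related deaminase screen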;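 note: plate controls were A3A with DMSO for no effect and wells lacking A3A enzyme for full effect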
Target sequence (P31941 whole entry, looked up): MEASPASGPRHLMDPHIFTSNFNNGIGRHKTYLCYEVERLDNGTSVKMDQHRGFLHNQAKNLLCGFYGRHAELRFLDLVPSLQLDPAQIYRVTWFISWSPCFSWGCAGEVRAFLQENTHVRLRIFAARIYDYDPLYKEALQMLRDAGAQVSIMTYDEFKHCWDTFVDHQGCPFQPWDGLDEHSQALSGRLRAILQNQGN
sPLA2-III inh – Inhibits HGIII-sPLA2 liposome hydrolysis, primary screen; Q9NZ20; QFRET BODIPY PC-A2 liposome hydrolysis, fluorescence; inhibition, % at 12.2 µM; 370,000 tested, 0.56% active; AID 743126;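 active = inhibition above mean plus 3 SD of compounds lying within the high and low control bounds, cut at about 19% in these data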;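 note: 0% = median of test compound wells and 100% = no enzyme DMSO wells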
sPLA2 confirm – human GIII-sPLA2 inhibition, confirmation | shares compounds with sPLA2-III inh | recombinant hGIII-sPLA2, BODIPY PC-A2 QFRET fluorescence | inhibition, % at 12.2 µM | 2,000 tested, 34% active | AID 743280;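 active = mean inhibition across triplicates above the hit cutoff set in the earlier primary screen, cut at about 19% in these data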;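 note: 0% = enzyme with DMSO and 100% = DMSO wells lacking enzyme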
535nm interf – counter-screen for HGIII-sPLA2 inhibitors: 535nm fluorescence interference. shares compounds with sPLA2-III inh. BODIPY FL product fluorescence interference, QFRET. inhibition, % at 12.2 µM. 2,000 tested, 8.5% active;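 active = average inhibition above the solvent-only control mean plus 3 SD, cut at about 6% in these data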;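 note: 0% = DMSO with substrate plus product and 100% = DMSO with substrate alone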
BODIPY interf DR – counter-screen for HGIII-sPLA2 inhibitors: 535nm fluorescence interference, dose response; shares compounds with sPLA2-III inh; BODIPY FL product fluorescence interference, cell-free; IC50, µM; 240 tested, under 10 active;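 active = IC50 at or below 10 µM; inactive = IC50 above 10 µM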
The depositor's hits bear a star; . = not tested or not shown. Hits are enriched below; roughly 2% of the tested compounds scored in any of these assays.

SMILES | NALP1 yeast inh | CTSL1 counter | A3G deaminase | APOBEC3A inh | sPLA2-III inh | sPLA2 confirm | 535nm interf | others
CCN(CC)c1ccc(C=NNC(=O)c2cc(-c3ccc(C)c(C)c3)n[nH]2)c(O)c1 | . | . | . | . | 21.4* | 30.9* | 2.9 | BODIPY interf DR=>122
CC(=O)N/N=C/c1cc([N+](=O)[O-])ccc1OCCOc1ccccc1 | -4.9 | 1.1 | -4.5 | -4.0 | -5.3 | . | .
Cc1ccc(N/C=C2\CCCCC2=O)nc1 | -25.8 | -1.3 | -2.1 | -6.1 | -2.1 | . | .
Cc1noc(NS(=O)(=O)c2ccc(NC(=O)C34CC5CC(C3)CC(n3cnc(Cl)n3)(C5)C4)cc2)c1C | 6.2 | -2.7 | -6.7 | -1.8 | -29.9 | . | .
Cc1ccc(-c2c(NC(=O)c3ccc(F)cc3)nc3ncccn23)cc1 | . | . | . | . | 2.2 | . | .
COC(=O)[C@]12C[C@H](CC(=O)N3CCC(c4ccccc4)CC3)C(=O)N(Cc3ccco3)C1=C[C@H](C1CCCC1)O[C@@H]2C | . | . | . | . | -11.1 | . | .
O=C(NNC(=S)Nc1ccc(Cl)cc1)c1ccccc1 | 6.0 | 0.2 | -5.8 | -5.4 | 19.2* | 39.4* | 3.0 | BODIPY interf DR=>122
CN1CCC[C@@H]1CCNC(=O)c1cccc2c1C(=O)c1ccc(N3CCCC3)cc1S2(=O)=O | . | . | -8.3 | -0.8 | 77.9* | -21.3 | -31.3
O=c1c2cc([N+](=O)[O-])cc([N+](=O)[O-])c2[nH]n1-c1ccccc1 | 18.2 | 1.6 | -1.2 | 7.9 | 20.9* | 26.8* | 5.0
c1ccc(-c2ccc(-c3nccc4ccccc34)[nH]2)cc1 | 1.8 | . | . | . | . | . | .
Clc1ncnc2scc(-c3ccc(Br)cc3)c12 | 27.3 | 0.7 | -2.9 | -0.4 | 19.4* | 2.4 | -4.6
C/C(C=NNC(=O)CSc1nc2ccccc2n1C)=C\c1ccccc1 | . | . | . | . | -5.1 | . | .
c1ccc2cc(Cn3ccc4ccc(-c5ccc6cc[nH]c6c5)cc43)ccc2c1 | . | . | . | . | 23.2* | 6.2 | 10.3*
C#CCOCCOCCOCCNc1nc(N2CCN(C(=O)[C@H](CCCCN)n3cc([C@@H](N)C(C)CC)nn3)CC2)nc(N2CCN(C(=O)[C@H](CCCCN)n3cc([C@@H](N)C(C)CC)nn3)CC2)n1 (some centres undefined) | . | . | . | . | 20.1* | -2.2 | -43.5
CCC[C@H]1[C@@H](OC(=O)NCc2ccccc2Cl)CC[C@@]23CCCN2C(=O)CCC[C@@H]13 | . | . | . | . | -5.4 | . | .
COc1ccc(Cl)cc1C(Nc1cccnc1)c1ccc2cccnc2c1O (centres undefined) | 16.3 | -1.0 | -0.3 | 0.8 | 31.4* | 35.0* | -3.0 | BODIPY interf DR=>122
COc1cc2c(cc1OC)C(c1ccc([N+](=O)[O-])cc1)NCC2 (centres undefined) | 19.6 | -0.4 | 4.3 | -2.4 | 19.5* | 4.7 | -8.1
Cc1c(O)c2c(=O)n(-c3ccccc3)c(-c3ccccc3)cc2oc1=O | 30.0 | 1.1 | -7.3 | -0.3 | 20.1* | 7.4 | -4.9
CCCCSc1nc2c(c(=O)[nH]1)CCC2 | 2.8 | -7.2 | -5.2 | 0.6 | 19.7* | -0.3 | -2.6
CCCCOCCCNC(=O)C[C@H]1C[C@@]2(C(=O)OC)C(=C[C@H](C(C)C)O[C@@H]2C2CC2)N(CCc2ccc(OC)c(OC)c2)C1=O | . | . | . | . | -16.0 | . | .
CCCCOc1ccc(-c2c(C#N)c(N)nc(SCC(N)=O)c2C#N)cc1 | 33.8 | -0.9 | -4.8 | 0.5 | 46.0* | 17.9 | -7.7
CCN(CC)CCCNC(=O)c1cn(C(C)c2ccccc2)nn1 (centres undefined) | . | . | . | . | 0.9 | . | .
CCCCn1c(SCC(=O)N2CCCC2)nnc1-c1ccccc1 | -5.3 | -3.1 | -2.1 | 3.2 | 1.3 | . | .
Cc1cccc(Cn2cc(CN3CC(N(C)CCCOC(=O)c4cc5ccccc5o4)CS3(=O)=O)nn2)c1 (centres undefined) | . | . | . | . | -14.9 | . | .
CNC[C@H]1OCc2cnnn2CCCC(=O)N([C@@H](C)CO)C[C@@H]1C | . | . | . | . | 7.9 | . | .
SMILES | NALP1 yeast inh | CTSL1 counter | A3G deaminase | APOBEC3A inh | sPLA2-III inh | sPLA2 confirm | 535nm interf | others
CCNC(=O)CSc1ncnc2sccc12 | 5.7 | 2.0 | -2.5 | -1.8 | 0.8 | . | .
Cc1nn(CCC(=O)NNC(=O)Nc2ccc(F)cc2)c(C)c1[N+](=O)[O-] | . | . | . | . | 2.0 | . | .
Cc1cccc(NNC(=S)Nc2c(C)cccc2C)c1 | 2.0 | 2.3 | 66.9 | 97.1 | 19.3* | 28.5* | -4.3 | BODIPY interf DR=>122
COc1ccc(NC2CCCN(Cc3cccc4cnccc34)C2)cc1 (centres undefined) | -3.6 | 1.5 | -8.6 | -6.2 | 19.7* | 6.9 | -9.2
Cc1cc(NC(=O)c2ccc(NS(=O)(=O)c3ccccc3)cc2)no1 | . | . | . | . | -17.0 | . | .
CCOC(=S)SCC(=O)Nc1ncc(C)s1 | -8.3 | -0.3 | 13.1 | 8.9 | 20.2* | -6.7 | -6.7
O=[N+]([O-])c1cc2c(c([N+](=O)[O-])c1)Nc1ccccc1O2 | . | . | . | . | 21.1* | 44.8* | 11.5*
CCC(C)[C@H](NC(=O)N1CCCCC1)C(=O)OC (some centres undefined) | . | -3.1 | -6.3 | -0.9 | 22.9* | 0.2 | -4.4
COc1ccc(-n2sc3c(c2=S)-c2cc(OC)ccc2NC3(C)C)cc1 | 28.2 | 2.5 | -2.6 | -3.9 | 27.3* | 12.3 | 8.1*
COc1ccc(NC(=O)Nc2cnccn2)cc1 | . | 5.3 | -2.6 | 3.6 | 22.4* | 2.0 | -3.9
Cc1ccsc1/C=N/n1c(-c2cc(-c3ccccc3)n[nH]2)n[nH]c1=S | 0.2 | 1.1 | 15.2 | -6.4 | -9.8 | . | .
CC(C)(C)N1Cc2nnn(CC3CCCCC3)c2-c2ccccc2S1(=O)=O | . | . | . | . | -2.3 | . | .
CCC(c1ccc(OC)cc1)c1cn(C)c2ccccc12 (centres undefined) | . | . | . | . | -11.2 | . | .
O=c1c(-c2n[nH]c(=S)n2-c2ccccc2)cccn1Cc1cccc(Cl)c1 | -3.0 | 0.2 | 16.8 | -4.5 | 21.6* | 21.6* | -0.5
Cc1cc(C)c(O)c(-c2n[nH]c3c2C(c2cccc(O)c2)N(Cc2ccco2)C3=O)c1 (centres undefined) | 8.9 | 4.8 | -5.2 | -5.7 | 23.8* | -49.2 | 0.2
CC(C)(C)N1Cc2nnn(CC3CCCCC3)c2-c2cc(F)ccc2S1(=O)=O | . | . | . | . | 6.9 | . | .
Cc1ccc(NC(=O)Cn2nnc(-c3ccncc3)n2)cc1C | . | . | . | . | 0.7 | . | .
O=c1c2ccccc2cnn1Cc1n[nH]c(=S)n1C1CC2CCC1C2 (centres undefined) | . | 0.1 | 39.8 | -3.3 | 26.1* | 21.3* | 0.1
COCc1cn([C@H]2C[C@@H]3O[C@H](CO)CC[C@@H]3O[C@@H]2CCc2ccc(-c3ccc(OC)cc3)cc2)nn1 | . | . | . | . | -13.4 | . | .
CCOC(=O)C1=C(c2ccccc2)NC(=S)NC1c1cc([N+](=O)[O-])ccc1OC (centres undefined) | 9.2 | 3.0 | -7.3 | -5.0 | 23.2* | 17.8 | 3.1
CCN(CC)c1ccc(/C=N/NC(=O)OC)c(O)c1 | 3.7 | 6.5 | -3.5 | -5.0 | -2.5 | . | .
C#CCOCCOCCOCCNc1nc(N2CCN(C(=O)Cn3cc(CCCN=C(N)N)nn3)CC2)nc(N2CCN(C(=O)[C@H](Cc3ccc(O)cc3)n3cc(CCO)nn3)CC2)n1 | . | . | . | . | 4.0 | . | .
CCOc1ccccc1NC(=O)NNC(=O)CCn1nc(C)c([N+](=O)[O-])c1C | . | . | . | . | -1.8 | . | .
CC(C)CN1CN2Cc3ccccc3C2CS1(=O)=O (centres undefined) | . | . | . | . | 16.7 | . | .
CCOC(=O)C1=CCN(S(=O)(=O)c2ccc(Cl)cc2)C1c1cccc(Cl)c1 (centres undefined) | . | . | . | . | -7.6 | . | .
CCOC(=O)C1CCN(C(=O)C(C)(C)NC(=O)Nc2ccc(C(F)(F)F)cc2Cl)CC1 | . | . | . | . | -2.1 | . | .
CC(C)Oc1cccc(-c2n[nH]c(=S)n2N=Cc2cccc([N+](=O)[O-])c2)c1 | . | . | . | . | 6.5 | . | .
